# TDP1 cell noCPT: qHTS for Inhibitors of human tyrosyl-DNA phosphodiesterase 1 (TDP1): qHTS in cells in absence of CPT; DT40 Tdp1-/- hTDP1 cells, no CPT, ATP luminescence, 48 h; Potency, µM (titrated, usually from 46.2 µM), without a hit: at the top dose activity change, negative = growth inhibition, most hits filed as inhibitors; actives 15% (n = 420,000); also: potency is read from the fitted curve at half-maximal effect; % is scaled to controls: 0 for no effect and ±100 for the full control effect; nearly all actives have a fitted effect of over 55% in size
#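 Growth of hTDP1-complemented DT40 Tdp1-knockout cells is measured by ATP luminescence after at least 48 hr compound exposure at 37 °C, with DMSO substituting for the 20 nM CPT used in the parallel screen.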
# TDP1 cell CPT: growth inhibition of DT40 Tdp1-/-;hTDP1 cells with camptothecin (screen for TDP1 inhibitors); chicken DT40 Tdp1-/-;hTDP1 cells + 20 nM CPT, ATP luminescence, 48 h; Potency, µM (titrated, usually from 46.2 µM), without a hit: at the top dose activity change, negative = growth inhibition, hits mostly inhibitors; actives 12% (n = 420,000); AID 686979; also: potency is read from the fitted curve at half-maximal effect; % is scaled to controls: 0 for no effect and ±100 for the full control effect; nearly all actives have a fitted effect of over 55% in size
#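 Cell growth measured by CellTiter-Glo luminescence after a minimum 48 h, 37 C compound exposure with 20 nM CPT in Tdp1-knockout DT40 cells stably expressing hTDP1, seeded 400/well; qHTS titration format.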
# IL1B secr inh: blocks inflammasome-driven IL-1 beta release | actives 4.7% (n = 360,000) | AID 743279 | THP-1 LPS/ATP IL-1B secretion, AlphaLISA, 16 h; active compounds read low | activity change, % at 57.5 µM; in the data active = activity change below about -50%; inconclusive = mostly about -30% to -49%; also: % is scaled to controls: 0 for no effect and ±100 for the full control effect
#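 THP-1 cells pretreated 1 hr with compounds (up to 57.5 uM final), then stimulated with LPS (250 ng/mL final) plus ATP (1.25 mM final); secreted IL-1B measured by AlphaLISA after 16 hr, decreased signal indicating inhibition.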
# ASM inhibitor: human S-ASM enzyme inhibition. placental ASM, HMU-PC fluorogenic substrate, 60 min. P17405. Potency, µM (top dose mostly 57.5 µM), inactives show top-dose activity change, negative = inhibition, most hits filed as inhibitors. actives 0.006% (n = 340,000). AID 504937; also: potency is read from the fitted curve at half-maximal effect
# Target sequence (P17405 47-631 limits assumed): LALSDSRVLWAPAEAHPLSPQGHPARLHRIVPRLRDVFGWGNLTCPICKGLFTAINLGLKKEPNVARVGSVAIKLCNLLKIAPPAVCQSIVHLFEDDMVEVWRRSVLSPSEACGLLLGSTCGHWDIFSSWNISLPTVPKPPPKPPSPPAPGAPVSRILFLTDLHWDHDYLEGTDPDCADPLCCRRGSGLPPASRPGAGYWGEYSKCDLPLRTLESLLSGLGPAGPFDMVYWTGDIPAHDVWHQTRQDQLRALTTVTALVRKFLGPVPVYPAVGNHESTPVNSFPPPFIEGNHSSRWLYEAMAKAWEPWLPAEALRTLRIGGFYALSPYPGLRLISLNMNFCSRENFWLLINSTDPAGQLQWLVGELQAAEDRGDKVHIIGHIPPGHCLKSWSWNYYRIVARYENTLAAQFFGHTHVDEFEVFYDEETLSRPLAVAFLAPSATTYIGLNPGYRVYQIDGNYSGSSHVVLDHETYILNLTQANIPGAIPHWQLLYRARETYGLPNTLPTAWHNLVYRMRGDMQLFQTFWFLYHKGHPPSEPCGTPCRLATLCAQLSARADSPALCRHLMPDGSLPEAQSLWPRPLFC
#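 HMU-PC0 cleavage (9 uM final) by human placental ASM, 60 min at 37 °C following 10 min compound exposure at RT; stopped at pH 10, fluorescence Ex 386/Em 447 nm.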
# HepG2 viability: counter-screen for TGF-b inhibitors: cytotoxicity in HepG2 cells; HepG2 CAGA-GFP viability, ATP luminescence, 18 h; Potency, µM (series often up to 46.1 µM), without a hit: top-dose activity change, negative = cytotoxicity, actives largely listed as cytotoxic; actives 0.76% (n = 410,000); AID 588856; also: potency is read from the fitted curve at half-maximal effect
#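 HepG2 CAGA-GFP cells (1000/well, DMEM with 1% FBS) received compound, then TGF-beta at 500 pg/mL final, and were incubated 18 hours at 37 degrees C. Viability was read by CellTiter-Glo luminescence. Media-only wells were set as complete cell-killing and DMSO as no toxicity.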
# TGFb inhibitor: blocks TGF-b signaling. Potency, µM (top dose mostly 46.1 µM), inactives show top-dose activity, negative = inhibition, hits mostly inhibitors. actives 1.2% (n = 410,000). AID 588855. HepG2 CAGA-GFP TGF-b/SMAD3 reporter, GFP fluorescence, 18 h; TGF-beta stimulated, 500 pg/mL final; also: potency is read from the fitted curve at half-maximal effect; % is scaled to controls: 0 for no effect and ±100 for the full control effect; nearly all actives have a fitted effect of over 65% in size
#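 Using HEPG2 CAGA-GFP reporter cells at 1000 cells/well, we pinned test compounds, stimulated with recombinant TGF-beta (500 pg/mL final) and measured total well GFP after 18 h.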
# Numbers without * were called inactive; ? = inconclusive; . = no result shown; ! = a repeat was not active. Hits are enriched below; roughly 19% of the tested compounds scored in any of these assays. Unless noted, calls follow the shape of the dose curve; as a rule, active = well fitted curve in the direction sought with a large enough effect; inconclusive = small, poorly fitted or top-dose-only effect, or another doubt; inactive = no such curve, though single readings can be large; an effect the other way counts as inactive or inconclusive.
SMILES,TDP1 cell noCPT,TDP1 cell CPT,IL1B secr inh,ASM inhibitor,HepG2 viability,TGFb inhibitor
O=C1c2[nH]nc(-c3ccccc3O)c2C(c2ccc(F)cc2)N1CCO (stereo not given),?,?,.,.,-11.9%,-7.9%
Cc1cc(C)cc(NC2=CC(c3cccc(F)c3)N(c3cc(C)cc(C)c3)C2=O)c1 (stereo not given),?,?,.,.,-2.7%,23.5%
CN(CC(=O)Nc1ccccc1C(F)(F)F)C(=O)c1ccc(N2C(=O)CCC2=O)cc1,-1.8%,20.3%,13.1,-0.4%,-6.8%,-0.6%
Cc1cc2c(cn1)C(CCC#N)(CCC#N)c1ccccc1-2,-21.4%,-25.2%,14.4,-6.2%,-2.7%,0.4%
CC(=O)c1ccc(NC(=O)Nc2cccc(Cl)c2)cc1,?,20.6µM*,-95.9*,-15.4%,-47.7%,-25.6%
COC(=O)C1=C(C)N(Cc2ccccc2)C(=O)N[C@H]1c1ccc(Br)cc1,6.6%,2.3%,-54.2*,-7.7%,-5.8%,-1.2%
Cc1ccc(/C=N/Nc2nc(N3CCOCC3)nc(N3CCOCC3)n2)o1,?,-12.6%,-20.0,9.0%,1.4%,-0.6%
N/C(=N\OC(=O)Cc1ccc([N+](=O)[O-])cc1)c1cccc(Br)c1,2.1%,26.0%,-81.6*,-4.5%,-1.4%,11.3%
O=C(Nc1cccc(Cl)c1)N1CCCCCC1,-3.3%,-1.4%,-1.5,-2.8%,5.5%,4.4%
COc1ccccc1N(CC(=O)NCCSCc1ccc(Cl)cc1)S(C)(=O)=O,23.1µM*!,20.6µM*,8.3,2.4%,-1.4%,0.0%
O=C(Cn1cnc2c(nnn2Cc2ccccc2F)c1=O)N1CCN(c2ccccc2)CC1,?,?,-14.0,-2.5%,-20.1%,0.4%
COc1cc(/C=N/NC(=O)c2csc3c2CCCC3)cc(OC)c1O,5.17µM*,?,-6.6,-5.0%,-13.1%,-3.6%
FC(F)(F)c1cccc(Sc2nc(-c3ccccc3)nnc2C(F)(F)F)c1,11.6µM*,8.2µM*,-117.7*,-2.6%,-0.4%,-36.9%
CC(C)(C)c1ccc(CC(=O)N2CCC2(C)C(=O)Nc2cccc3cccnc23)cc1 (stereo not given),23.1µM*,?,-3.6,.,-30.5%,9.9%
CCCSc1nc(-c2ccccc2)cc(C(F)(F)F)c1C#N,?,?,27.1,7.7%,5.5%,-20.3%
CC(=O)Nc1ccc([N+](=O)[O-])c(CS(=O)(=O)c2ccc(C)cc2)c1[N+](=O)[O-],23.1µM*,?,45.1,2.0%,-3.1%,-5.0%
CC(/C=N/Nc1nncc(=O)[nH]1)=C\c1ccccc1,2.4%,23.1%,-1.0,4.5%,-0.6%,1.5%
CCCNc1nc2ccccc2c(=O)[nH]1,20.6µM*,11.6µM*,-69.1*,6.4%,-4.2%,3.0%
CCOC(=O)c1sc(NC(=O)CSc2nc3cccnc3n2C)nc1C,-14.0%,5.1%,36.2,3.3%,-4.6%,17.6%
O=C(NCCc1ccccc1)C(=O)NCC1CCCN1S(=O)(=O)c1cccs1 (stereo not given),?,23.1µM*,5.2,-0.9%,-11.1%,-10.8%
CC1CCN(c2nn3c(=O)c(C(=O)NCCc4ccccc4)cnc3s2)CC1,?,9.2µM*,.,.,-19.8%,?
COc1cc(CNc2ncc(-c3ccc(Br)cc3)n2C)cc(OC)c1OC,?,10.3µM*,-5.9,1.8%,-3.9%,?
c1ccc(C(c2ccccc2)N2CCN(Cc3nnnn3C3CCCC3)CC2)cc1,16.4µM*,?,-14.2,-0.5%,4.5%,?

# Assay outcomes from PubChem BioAssay.
